# According to PubChem BioAssay (NCATS):
# Records with an inconclusive call do not appear. Where a call stands in place of a potency, no number is given. Active and inactive are the calls of the source. The call rests on the fitted dose curve; in most records, active means well fitted curve in the direction sought with a large enough effect; inconclusive means small, poorly fitted or top-dose-only effect, or another doubt; inactive means no such curve, though single readings can be large; an effect the other way counts as inactive or inconclusive.
# How the values were obtained:
# [1] = target: Metallo-beta-lactamase type 2 (Klebsiella pneumoniae) (UniProt C7C422); assay: qHTS to identify inhibitors of the New Delhi Metallo-beta-lactamase (NDM): assay validation screen against the NCATS LOPAC Collection (AID 1794843); further: potency means the concentration at half of the fitted maximal effect
# Sequence of Metallo-beta-lactamase type 2 (Klebsiella pneumoniae) (C7C422 whole entry, looked up): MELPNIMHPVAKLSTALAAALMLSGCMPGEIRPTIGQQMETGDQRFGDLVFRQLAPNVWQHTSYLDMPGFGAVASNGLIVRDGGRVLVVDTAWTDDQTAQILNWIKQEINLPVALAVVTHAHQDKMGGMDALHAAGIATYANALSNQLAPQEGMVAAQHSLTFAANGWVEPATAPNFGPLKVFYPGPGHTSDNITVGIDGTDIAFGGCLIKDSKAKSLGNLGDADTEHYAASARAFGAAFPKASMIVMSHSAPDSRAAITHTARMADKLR
# How it was run: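 NDM-1 at 2 nM final in 50 mM HEPES pH 7.0, 1 uM ZnSO4, 0.01% Tween20, preincubated with LOPAC compounds pinned in DMSO; 50 uM nitrocefin (stock) added. Hydrolysis read as absorbance at 485 nm in the plateau phase.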
# [2] = target: Glutathione peroxidase 1 (Homo sapiens) (UniProt P07203); assay: Primary qHTS Assay for Inhibitors of Recombinant Selenoprotein Glutathione Peroxidase 1 (GPX1) (AID 1845191); further: nearly all actives have a fitted effect of over 65% in size
# Sequence of Glutathione peroxidase 1 (Homo sapiens) (P07203 whole entry, looked up): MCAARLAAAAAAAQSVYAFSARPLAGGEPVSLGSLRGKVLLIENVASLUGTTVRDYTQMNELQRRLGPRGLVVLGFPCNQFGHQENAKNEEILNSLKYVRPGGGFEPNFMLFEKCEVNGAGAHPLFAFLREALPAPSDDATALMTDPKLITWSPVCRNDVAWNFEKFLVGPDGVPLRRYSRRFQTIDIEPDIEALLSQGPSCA
# How it was run: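 Recombinant GPX1 (10 nM final) was preincubated with compound for 30 min at room temperature, then reacted with 1 mM GSH, 0.5 mM CHP, 0.5 mM NADPH and 100 nM glutathione reductase; NADPH fluorescence (340/450 nm) was read at 0 and 15 min.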
# [3] = target: Phospholipid hydroperoxide glutathione peroxidase GPX4 (Homo sapiens) (UniProt P36969); assay: Primary qHTS Assay for Inhibitors of Recombinant Selenoprotein Glutathione Peroxidase 4 (GPX4) (AID 1845192); further: nearly all actives have a fitted effect of over 65% in size
# Sequence of Phospholipid hydroperoxide glutathione peroxidase GPX4 (Homo sapiens) (P36969 whole entry, looked up): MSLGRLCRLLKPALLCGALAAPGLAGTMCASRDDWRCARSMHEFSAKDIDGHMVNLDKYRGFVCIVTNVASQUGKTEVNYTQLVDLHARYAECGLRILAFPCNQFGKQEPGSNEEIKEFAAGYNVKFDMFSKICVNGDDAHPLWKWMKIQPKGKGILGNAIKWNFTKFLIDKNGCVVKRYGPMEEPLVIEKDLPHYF
# How it was run: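 GR-coupled readout: 100 nM GR, 1 mM GSH, 0.5 mM NADPH; NADPH fluorescence (ex 340/em 450 nm) read at t=0 and after 15 min RT. GPX4 200 nM, preincubated 30 min with compound; substrate 0.5 mM CHP.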
Structure (SMILES),Potency [1],Potency [2],Potency [3]
COc1ccc(-c2cc(=O)c3c(O)c(OC)c(OC)cc3o2)cc1O,inactive,inactive,inactive
O=C(O)c1cc(=O)c2c(Cl)cc(Cl)cc2[nH]1,inactive,inactive,inactive
CN1CC(=O)N/C1=N/C(=O)Nc1cccc(Cl)c1,inactive,inactive,inactive
O=C(c1ccc(OCCCc2cnc[nH]2)cc1)C1CC1,inactive,inactive,inactive
CC(C)c1cccc(C(C)C)c1N1C(=O)c2ccc(O)cc2C1=O,inactive,inactive,inactive
Oc1ccccc1O,inactive,inactive,inactive
COC(=O)c1c(C)[nH]c(C)c1C(=O)c1ccccc1Cc1ccccc1,inactive,inactive,inactive
c1cnc2c(c1)ccc1cccnc12,20 µM (active),inactive,inactive
NCCCCC(=O)O,inactive,inactive,inactive
Fc1cccc(/C=N/N=C/c2cccc(F)c2)c1,inactive,inactive,inactive
COc1ccccc1CN[C@@H]1CCCN[C@@H]1c1ccccc1,inactive,inactive,inactive
Nc1nc2c(ncn2[C@@H]2O[C@H](CO)[C@@H](O)[C@@H]2O)c(=O)[nH]1,inactive,inactive,inactive
COc1ccccc1CNCCCCCCNCCCCCCCCNCCCCCCNCc1ccccc1OC,inactive,inactive,inactive
O=C1NC(=O)/C(=C/c2ccc3nccnc3c2)S1,inactive,inactive,inactive
O=C(/C=C/c1ccc(O)c(O)c1)OCCc1ccccc1,inactive,inactive,inactive
NC(CCCP(=O)(O)O)C(=O)O (stereo not drawn),inactive,inactive,inactive
